What follows are compounds tested on KIT-autoinhibited. Settings: concentration: 1 μM, replicates: in singlicate; n = 1.
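Further: KINOMEscan kinase panel screen.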

Point of comparison: `O=C(O)C(F)(F)F.O=C(O)C(F)(F)F.O=c1[nH]ccc2nc(N[C@@H]3CCCNC3)nc(Nc3ccc(S(=O)(=O)N4CCOCC4)cc3)c12` [GSK2177277], “%Inh” value 70%. Against it:
- CN(C)S(=O)(=O)c1cc(-c2ccc3nccc(-c4cccc(S(N)(=O)=O)c4)c3c2)cnc1N [GSK1669921] — lower, 0%
- Cn1cc(-c2ccc3c(c2)CCN3C(=O)Cc2cccc(F)c2)c2c(N)ncnc21 [GSK2603358] — lower, 7%
- COc1ccc(CNC(=O)NC2CCN(c3ccnc(Nc4ccc(F)cc4)n3)CC2)cc1 [GSK1379788] — lower, 0%
- O=C(Nc1cccc(-c2nn3ccccc3c2-c2ccnc(Nc3cccc(F)c3)n2)c1)c1c(F)ccc(F)c1Cl [GSK357952] — lower, 0%
- Cl.Cl.NCC(NCc1ccc(-c2ccnc3[nH]ccc23)s1)c1ccccc1 (stereo not shown) [GSK1321565] — lower, 0%
- CCc1ccc(-c2ccc3c(c2)-c2c(cnn2C)S(=O)(=O)N3C)cc1 — lower, 0%
- Cc1occc1-c1ncc(OC[C@@H](N)Cc2c[nH]c3ccccc23)cc1-c1ccc2[nH]nc(C)c2c1.O=C(O)C(F)(F)F [GSK682037] — lower, 0%
- COCCOCCOc1cc2ncc3c4ccc(C#N)cc4[nH]c3c2cc1OC — lower, 61%
- CN(C)Cc1ccc(-c2ccc3c(Nc4ccc(Oc5ccccn5)cc4)ccnc3c2)o1 [GW567148] — lower, 0%
- Cc1ccc(C(=O)N2CC[C@@H](O)C2)cc1-n1c(C)cc(OCc2ccc(F)cc2F)c(Br)c1=O — lower, 0%
- Cn1cc(-c2[nH]c3cc(NC(=O)[C@H](N)C4CCCCC4)cc4c3c2C=NNC4=O)cn1 — lower, 28%
- COc1cc(Nc2nccc(-c3c(-c4cccc(NC(=O)c5c(F)cccc5F)c4)nn4ncccc34)n2)cc(OC)c1OC [GSK327238] — lower, 31%
- CC(=O)Nc1nc2cnc(Nc3cc(NC(=O)c4cccc(C5(C#N)CC5)c4Cl)ccc3C)nc2s1 — lower, 0%
- Cc1ccc(C(=O)Nc2ccc(Nc3ccnc4cc(-c5nccs5)ccc34)cc2O)cc1.Cl [GW494702] — lower, 0%
- Nc1ncc(-c2cccnc2)c2scc(-c3ccc4c(c3)CCN4C(=O)Cc3ccccc3)c12 [GSK683281] — lower, 7%
